This note sets out measurements from the supplement of paper PMC12636033.

± gives the standard deviation of the averaged measurements. Over roughly 33,000 sequences, “E-score (rank enrichment, -0.5 to 0.5)” has its median near -0.0028; the highest 2% begin near 0.23. The sample holds the highest values, similar sequences and a random draw of the others, so the mix is not that of the screen.

In this assay the test system is 2Sb-muMax20 (muMax20 with two 1,3-bis(methyl)benzene Cys staples, A13C/A17C and Q88C/A92C, C-terminal Lys). The experiment in a line: PBM 8-mer E-score (E-score (rank enrichment, -0.5 to 0.5)); higher = stronger preferential binding. The protocol: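 Protein binding microarray (universal PBM chip covering all 10-mers in fixed probe flanks) with chemically synthesized human Max(13-93) bHLH-LZ analogs (not full-length Max) bearing noncanonical residues (hArg, Tha, Aib, Nle at 65) and aromatic Cys staples. Read-out per 8-mer (and its reverse complement): E-score (rank-based enrichment, -0.5 to 0.5) and Z-score of median probe intensity.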
Consider ACCGTGAG, for which the “PBM 8-mer E-score” value was -0.24 ± 0.025.

Turning to GCGGGAAA, the “PBM 8-mer E-score” value is 0.0716 ± 0.025.

AGAATTGG: the “PBM 8-mer E-score” value is 0.092 ± 0.037.

For the sequence CGGGTTAA, the “PBM 8-mer E-score” value is -0.0694 ± 0.12.

In the case of CCCGCCTC, the “PBM 8-mer E-score” value was 0.0922 ± 0.074.

As for ATGCACTG, the “PBM 8-mer E-score” value is 0.062 ± 9.2e-05.

As for TCCTGGAA, the “PBM 8-mer E-score” value came out at -0.283 ± 0.06.

As for TTACTAAA, the “PBM 8-mer E-score” value was 0.035 ± 0.037.

As for TACAACAA, the “PBM 8-mer E-score” value worked out at 0.268 ± 0.0087.

For GATAACTA, the “PBM 8-mer E-score” value was 0.237 ± 0.0032.

AAGGGTGG: the “PBM 8-mer E-score” value amounted to 0.0428 ± 0.051.

CTACGTGA: the “PBM 8-mer E-score” value is 0.0198 ± 0.047.

Consider CCAATTAC, for which the “PBM 8-mer E-score” value amounted to 0.238 ± 0.015.

ATAAAAGC: the “PBM 8-mer E-score” value was 0.113 ± 0.0099.

As to CATGTTCG, the “PBM 8-mer E-score” value worked out at 0.00518 ± 0.06.

In the case of GGCTAGCA, the “PBM 8-mer E-score” value is 0.0623 ± 0.01.

As for AGTATTCC, the “PBM 8-mer E-score” value stood at 0.115 ± 0.061.

With ATTCATAC, the “PBM 8-mer E-score” value was 0.276 ± 0.044.

In the case of GTATGATA, the “PBM 8-mer E-score” value turned out to be 0.258 ± 0.026.

For CCACATCC, the “PBM 8-mer E-score” value is 0.00851 ± 0.069.

In the case of CTAAGTTA, the “PBM 8-mer E-score” value turned out to be 0.0294 ± 0.017.

As for ACCCCAAA, the “PBM 8-mer E-score” value turned out to be 0.2008 ± 0.0017.

On to ATTACACG, for which the “PBM 8-mer E-score” value was 0.0209 ± 0.026.

Turning to GAGCCAAA, the “PBM 8-mer E-score” value stood at -0.057 ± 0.017.

In the case of CGCCCCAC, the “PBM 8-mer E-score” value is 0.253 ± 0.11.

For the sequence AGTATAAA, the “PBM 8-mer E-score” value is 0.188 ± 0.0027.

Consider CCCCACCA, for which the “PBM 8-mer E-score” value was 0.162 ± 0.035.

Turning to GTGGGGCA, the “PBM 8-mer E-score” value came to 0.0926 ± 0.0061.

As for GATAGCCC, the “PBM 8-mer E-score” value turned out to be 0.0239 ± 0.026.

With GCCGCCCA, the “PBM 8-mer E-score” value was -0.145 ± 0.07.

In the case of GGATGCCA, the “PBM 8-mer E-score” value was -0.0771 ± 0.0063.

For the sequence ATGATCCG, the “PBM 8-mer E-score” value was -0.186 ± 0.035.

On to CTACCCCA, for which the “PBM 8-mer E-score” value is 0.259 ± 0.021.

On to ATACAGTC, for which the “PBM 8-mer E-score” value was determined as -0.00634 ± 0.095.

In the case of AATGTACG, the “PBM 8-mer E-score” value is 0.115 ± 0.053.

Consider CCCATCAA, for which the “PBM 8-mer E-score” value is 0.12 ± 0.019.

Consider ACCCTCCC, for which the “PBM 8-mer E-score” value is 0.289 ± 0.04.

Regarding GCGCCCCA, the “PBM 8-mer E-score” value is 0.0563 ± 0.082.

Take ATTGTACA: the “PBM 8-mer E-score” value was 0.241 ± 0.042.

Regarding ACCCCTAA, the “PBM 8-mer E-score” value worked out at 0.218 ± 0.037.

As for AGGGGCAC, the “PBM 8-mer E-score” value was -0.0355 ± 0.044.

As to ACTCGGAA, the “PBM 8-mer E-score” value was -0.104 ± 0.083.

Take GCATGCGC: the “PBM 8-mer E-score” value was 0.112 ± 0.049.

Take TTAGATAA: the “PBM 8-mer E-score” value was 0.113 ± 0.021.

Regarding CAGGCAGC, the “PBM 8-mer E-score” value was -0.163 ± 0.015.

ATAATGGC: the “PBM 8-mer E-score” value came out at 0.012 ± 0.012.

Regarding CCCCCTAA, the “PBM 8-mer E-score” value came to -0.037 ± 0.031.

As for GGTGGGAA, the “PBM 8-mer E-score” value was determined as 0.0964 ± 0.019.

CTTGTATA: the “PBM 8-mer E-score” value is 0.164 ± 0.018.

As to AAACACGT, the “PBM 8-mer E-score” value turned out to be 0.238 ± 0.0029.

Take GCCCAGGA: the “PBM 8-mer E-score” value was -0.14 ± 0.058.

On to ACTCTTTG, for which the “PBM 8-mer E-score” value is 0.0269 ± 0.0091.

Turning to ACGTTATG, the “PBM 8-mer E-score” value was found to be 0.2695 ± 0.0015.

For the sequence TGTTTCAA, the “PBM 8-mer E-score” value was 0.13 ± 0.063.

With GGTTCGCA, the “PBM 8-mer E-score” value is -0.146 ± 0.0032.
